We go through five molecules from the supplement of paper PMC4022240.

± gives the standard deviation.

What all share (test): peptide microarray binding signal (635 nm), min-max normalized on array (fraction of array maximum); higher = stronger binding
In assay [1] the target is T1, HaloTag-ATRX ADD domain (163-292).
T1 chain: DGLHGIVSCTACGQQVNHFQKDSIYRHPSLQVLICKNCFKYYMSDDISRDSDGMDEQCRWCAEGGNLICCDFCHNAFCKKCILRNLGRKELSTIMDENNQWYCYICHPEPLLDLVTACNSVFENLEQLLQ
Here is the method: (§1)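 Histone 13-mer peptides were synthesized as cellulose conjugates with a C-terminal 20-atom PEG linker and printed in triplicate on nitrocellulose. The sequence given is the unmodified backbone; PTMs (Kme1/2/3, Kac, Sph/Tph, Rme/Rme2a/Rme2s, Rcit) are listed in the label and the 'peptide modifications' condition. Slides were probed at 4 °C for 1 h with biotin-labelled (HQ)5-HaloTag reader fusions (ATRX-ADD, ING2-PHD) then streptavidin-Alexa647, or with rabbit histone antibodies then anti-rabbit Alexa647. The mean 635 nm signal of the triplicate spots was scaled 0-1 between the lowest and highest values on each array.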

Assay [2] deals with HaloTag-ING2 PHD (mouse Ing2 200-280). Here is the method:
as §1

For assay [3], the target named is anti-H3K4me3 antibody ab8580. Here is the method: as §1
The target in assay [4] is anti-H3K9me3 antibody ab8898. Here is the method:
as §1

The mark [5] stands for this setting: peptide region: H2B 1-13, peptide modifications: H2BK5ac H2BK11ac, binder concentration: 1:2,000 dilution.
[6] abbreviates: peptide region: H2B 1-13, peptide modifications: H2BK5ac H2BK11ac, binder concentration: 1:10,000 dilution.
Where [7] appears, read: peptide region: H2A 1-13, peptide modifications: H2AS1ph H2AK5ac H2AK9ac, binder concentration: 1:2,000 dilution.
Where [8] appears, read: peptide region: H2A 1-13, peptide modifications: H2AS1ph H2AK5ac H2AK9ac, binder concentration: 1:10,000 dilution.
Where [9] appears, read: peptide region: H2A 11-23, peptide modifications: H2AK15ac H2AT16ph, binder concentration: 1:2,000 dilution.
Setting [10] is: peptide region: H2A 11-23, peptide modifications: H2AK15ac H2AT16ph, binder concentration: 1:10,000 dilution.
The mark [11] stands for this setting: peptide region: H2A 11-23, peptide modifications: H2AK13ac H2AK15ac, binder concentration: 1:2,000 dilution.
The mark [12] stands for this setting: peptide region: H2A 11-23, peptide modifications: H2AK13ac H2AK15ac, binder concentration: 1:10,000 dilution.
[13] abbreviates: peptide region: H2A 1-13, peptide modifications: H2AS1ph H2AR3me1, binder concentration: 1:2,000 dilution.
[14] abbreviates: peptide region: H2A 1-13, peptide modifications: H2AS1ph H2AR3me1, binder concentration: 1:10,000 dilution.

As for PEPAKSAPAPKKG [H2B 1-13 P E P A Kac S A P A P Kac K G], the “peptide microarray binding signal” value worked out at 0.00439 ± 0.00015 in assay [1] (peptide region: H2B 1-13, peptide modifications: H2BK5ac H2BK11ac, binder concentration: 50 nM); 0.00957 ± 0.00041 in assay [1] (peptide region: H2B 1-13, peptide modifications: H2BK5ac H2BK11ac, binder concentration: 500 nM); 0.00853 ± 0.00038 in assay [2] (peptide region: H2B 1-13, peptide modifications: H2BK5ac H2BK11ac, binder concentration: 10 nM); 0.0114 ± 0.0021 in assay [2] (peptide region: H2B 1-13, peptide modifications: H2BK5ac H2BK11ac, binder concentration: 100 nM); 0.00251 ± 0.0019 in assay [3] (setting [5]); 0.00108 ± 3.8e-05 in assay [3] (setting [6]). Also, the “peptide microarray binding signal” value in assay [4] (setting [5]) is 0.00198 ± 0.00033; in assay [4] (setting [6]) it was 0.00225 ± 0.0002.

Turning to SGRGKQGGKARAK [H2A 1-13 Sph G R G Kac Q G G Kac A R A K], the “peptide microarray binding signal” value was 0.00408 ± 0.00018 in assay [1] (peptide region: H2A 1-13, peptide modifications: H2AS1ph H2AK5ac H2AK9ac, binder concentration: 50 nM); 0.00738 ± 0.00011 in assay [1] (peptide region: H2A 1-13, peptide modifications: H2AS1ph H2AK5ac H2AK9ac, binder concentration: 500 nM); 0.00257 ± 5e-05 in assay [2] (peptide region: H2A 1-13, peptide modifications: H2AS1ph H2AK5ac H2AK9ac, binder concentration: 10 nM); 0.00687 ± 0.00064 in assay [2] (peptide region: H2A 1-13, peptide modifications: H2AS1ph H2AK5ac H2AK9ac, binder concentration: 100 nM); 0.000321 ± 6.7e-06 in assay [3] (setting [7]); 0.000399 in assay [3] (setting [8]). Moreover, the “peptide microarray binding signal” value is 0.000272 ± 4.9e-06 in assay [4] (setting [7]) and 0.000577 ± 6.2e-06 in assay [4] (setting [8]).

As to RAKAKTRSSRAGL [H2A 11-23 R A K A Kac Tph R S S R A G L], the “peptide microarray binding signal” value in assay [1] (peptide region: H2A 11-23, peptide modifications: H2AK15ac H2AT16ph, binder concentration: 50 nM) is 0.006489 ± 4.3e-05; in assay [1] (peptide region: H2A 11-23, peptide modifications: H2AK15ac H2AT16ph, binder concentration: 500 nM) it was 0.0117 ± 0.00031; in assay [2] (peptide region: H2A 11-23, peptide modifications: H2AK15ac H2AT16ph, binder concentration: 10 nM) it was 0.00722 ± 0.0003; in assay [2] (peptide region: H2A 11-23, peptide modifications: H2AK15ac H2AT16ph, binder concentration: 100 nM) it was 0.0188 ± 0.00091; in assay [3] (setting [9]), 0.000925 ± 7.2e-05; in assay [3] (setting [10]) it was 0.00103 ± 2.8e-05. Further, the entries for the “peptide microarray binding signal” value in assay [4] (setting [9]) and in assay [4] (setting [10]) were 0.000513 ± 2.1e-05 and 0.000923 ± 2.5e-05, respectively.

With RAKAKTRSSRAGL [H2A 11-23 R A Kac A Kac T R S S R A G L], the “peptide microarray binding signal” value in assay [1] (peptide region: H2A 11-23, peptide modifications: H2AK13ac H2AK15ac, binder concentration: 50 nM) worked out at 0.00307 ± 8.1e-05; in assay [1] (peptide region: H2A 11-23, peptide modifications: H2AK13ac H2AK15ac, binder concentration: 500 nM), 0.00481 ± 0.00022; in assay [2] (peptide region: H2A 11-23, peptide modifications: H2AK13ac H2AK15ac, binder concentration: 10 nM), 0.0034 ± 8e-05; in assay [2] (peptide region: H2A 11-23, peptide modifications: H2AK13ac H2AK15ac, binder concentration: 100 nM), 0.00227 ± 5.8e-05; in assay [3] (setting [11]), 0.000359 ± 1.5e-05; in assay [3] (setting [12]), 0.000628 ± 6.7e-06. Further, the “peptide microarray binding signal” value stood at 0.000529 ± 5.7e-05 in assay [4] (setting [11]) and 0.000577 ± 1.6e-05 in assay [4] (setting [12]).

In the case of SGRGKQGGKARAK [H2A 1-13 Sph G Rme G K Q G G K A R A K], the “peptide microarray binding signal” value in assay [1] (peptide region: H2A 1-13, peptide modifications: H2AS1ph H2AR3me1, binder concentration: 50 nM) stood at 0.0036 ± 0.00033; in assay [1] (peptide region: H2A 1-13, peptide modifications: H2AS1ph H2AR3me1, binder concentration: 500 nM), 0.00495 ± 6.5e-05; in assay [2] (peptide region: H2A 1-13, peptide modifications: H2AS1ph H2AR3me1, binder concentration: 10 nM) it was 0.00346 ± 0.00011; in assay [2] (peptide region: H2A 1-13, peptide modifications: H2AS1ph H2AR3me1, binder concentration: 100 nM) it was 0.00446 ± 0.00061; in assay [3] (setting [13]), 0.000566 ± 1.9e-05; in assay [3] (setting [14]), 0.000799 ± 8.3e-06. Further, the figures for the “peptide microarray binding signal” value in assay [4] (setting [13]) and in assay [4] (setting [14]) were 0.000287 ± 2.9e-06 and 0.000807 ± 1.5e-05, respectively.
